Compounds with a hit are over-represented: about 12% of the library has one in this group of screens.
Sfp inh = qHTS Assay for Inhibitors of Bacillus subtilis Sfp phosphopantetheinyl transferase (PPTase); Biochemical Sfp PPTase activity, qHTS; 4'-phosphopantetheinyl transferase ffp (Bacillus subtilis), Q9F4F7; AID 1490, 2009; actives 3.5% (n = 310,000); Potency, µM, for the others: largest response in the series, negative = inhibition, hits mostly inhibitors;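 note: the enzyme is Sfp with the accession as filed and its product quenches rhodamine fluorescence; 0% = enzyme reaction without inhibitor and -100% = no enzyme wells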
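With Hepes-Na pH 7.6 buffer containing 10 mM MgCl2, Sfp (15 nM) modified BHQ-2-YbbR (12.5 uM) using rhodamine-CoA (5 uM). Two reads 30 minutes apart at 525/598 nm yielded each well's rate.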
L3MBTL1 block = qHTS Assay for the Inhibitors of L3MBTL1. Lethal(3)malignant brain tumor-like protein 1 (Homo sapiens), Q9Y468. AlphaScreen L3MBTL1–H3K9me1 peptide binding. Potency, µM (doses to about 57.1 µM), for inactives: top-dose activity, negative = inhibition, actives largely listed as inhibitors. actives 0.66% (n = 230,000); note: % is set by controls: 0 for no effect and ±100 for the full control effect; nearly all actives have a fitted effect of over 60% in size
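Displacement of a biotinylated histone H3(1-15) peptide monomethylated at Lys9 (75 nM) from L3MBTL1 (50 nM) was measured by AlphaScreen after a 30 min room-temperature compound incubation; cefsulodin titration served as intraplate control.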
JMJD2A Tudor = qHTS Assay for Inhibitors of JMJD2A-Tudor Domain. AlphaScreen JMJD2A-Tudor / H3K4me3 peptide binding. Potency, µM (highest dose often 114 µM), inactives show at the top dose activity change, negative = inhibition, usual class: inhibitors. actives 4.4% (n = 390,000). AID 504339, 2011; note: % is set by controls: 0 for no effect and ±100 for the full control effect; nearly all actives have a fitted effect of over 50% in size
Target sequence (O75164 whole entry, looked up, the tested form may be a part): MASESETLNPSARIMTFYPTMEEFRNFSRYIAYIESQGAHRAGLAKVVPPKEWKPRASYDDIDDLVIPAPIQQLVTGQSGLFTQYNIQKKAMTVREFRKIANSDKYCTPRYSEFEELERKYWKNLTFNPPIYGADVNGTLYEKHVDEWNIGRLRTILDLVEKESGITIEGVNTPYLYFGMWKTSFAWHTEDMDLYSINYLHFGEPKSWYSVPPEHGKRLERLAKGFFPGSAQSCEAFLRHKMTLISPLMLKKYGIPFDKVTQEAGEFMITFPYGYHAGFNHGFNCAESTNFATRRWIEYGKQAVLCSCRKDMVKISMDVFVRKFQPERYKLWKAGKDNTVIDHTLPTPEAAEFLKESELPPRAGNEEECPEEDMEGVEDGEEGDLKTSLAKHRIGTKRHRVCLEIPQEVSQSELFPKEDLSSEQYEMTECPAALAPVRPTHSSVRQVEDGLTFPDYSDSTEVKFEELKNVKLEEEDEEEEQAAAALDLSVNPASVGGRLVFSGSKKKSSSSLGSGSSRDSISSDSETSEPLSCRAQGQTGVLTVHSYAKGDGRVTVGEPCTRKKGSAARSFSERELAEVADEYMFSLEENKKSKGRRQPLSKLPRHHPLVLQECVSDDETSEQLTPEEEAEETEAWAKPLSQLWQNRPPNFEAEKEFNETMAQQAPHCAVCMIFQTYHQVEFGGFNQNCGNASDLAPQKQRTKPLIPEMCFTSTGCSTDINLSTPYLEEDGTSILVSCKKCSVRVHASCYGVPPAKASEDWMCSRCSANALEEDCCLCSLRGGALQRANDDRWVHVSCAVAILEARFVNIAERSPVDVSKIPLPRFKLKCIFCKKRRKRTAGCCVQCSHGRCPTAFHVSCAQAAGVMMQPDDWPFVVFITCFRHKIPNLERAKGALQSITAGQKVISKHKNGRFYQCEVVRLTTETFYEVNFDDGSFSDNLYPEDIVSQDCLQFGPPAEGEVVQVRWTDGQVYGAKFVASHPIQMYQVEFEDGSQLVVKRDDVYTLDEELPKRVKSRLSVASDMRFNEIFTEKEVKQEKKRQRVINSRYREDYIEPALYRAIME
HP1b chromo inh = HTS for Inhibitors of HP1-beta Chromodomain Interactions with Methylated Histone Tails; Chromobox protein homolog 1 (Homo sapiens), P83916; AlphaScreen HP1-beta / biotin-H3K9me3 peptide binding; Potency, µM (titrated, usually from 114 µM), inactives show top-dose activity change, negative = inhibition, hits mostly inhibitors; actives 0.56% (n = 390,000); AID 540317, 2011; note: nearly all actives have a fitted effect of over 70% in size
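AlphaScreen: HP1-beta (50 nM) preformed 30 min with biotin-H3(1-18)K9me3 peptide (50 nM) in PBS pH 7.4, 0.01% Tween-20. Compound added for 30 min at RT, then streptavidin donor/nickel chelate acceptor beads (10 ug/mL) for 30 min.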
G9a inh = qHTS Assay for Inhibitors of Histone Lysine Methyltransferase G9a; Potency, µM (top dose mostly 102 µM), inactives show top-dose activity, negative = inhibition, usual class: inhibitors; actives 8.8% (n = 350,000); G9a H3K9 monomethylation, AlphaScreen, 2 h; note: % is set by controls: 0 for no effect and ±100 for the full control effect; nearly all actives have a fitted effect of over 75% in size
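Compounds were preincubated with 20 nM G9a for 15 min, after which biotinylated H3K9 peptide (500 nM) and SAM (20 uM) started a 2 h room-temperature reaction. Monomethylated product was quantified by antibody-based AlphaScreen chemiluminescence.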
BAZ2B block = qHTS Assay for Inhibitors of BAZ2B; Potency, µM (titrated, usually from 114 µM), for the others: at the top dose activity change, negative = inhibition, hits mostly inhibitors; AID 504333, 2011; AlphaScreen BAZ2B-H3K14Ac peptide displacement; actives 4.4% (n = 360,000); Bromodomain adjacent to zinc finger domain protein 2B (Homo sapiens), Q9UIF8; note: % is set by controls: 0 for no effect and ±100 for the full control effect; nearly all actives have a fitted effect of over 60% in size
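AlphaScreen displacement of biotin-H3(5-23)K14Ac peptide (50 nM final) from BAZ2B (50 nM final) in PBS pH 7.4, 0.01% Tween-20; complex preformed 30 min RT, then compounds (top 110 uM) 30 min RT, beads 20 min dark.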
The depositor's hits bear a star; ? = inconclusive; . = not tested or not shown; [ ] = dose if it differs, or a comment. Calls come from the whole dose curve; as a rule, active = well fitted curve in the direction sought with a large enough effect; inconclusive = small, poorly fitted or top-dose-only effect, or another doubt; inactive = no such curve, though single readings can be large; an effect the other way counts as inactive or inconclusive. Potency is the fitted concentration of half-maximal effect.

SMILES	Sfp inh	L3MBTL1 block	JMJD2A Tudor	HP1b chromo inh	G9a inh	BAZ2B block
CCOc1ccc(NC(=O)C2CCN(C(=O)N3CC(C)Oc4ccc(Cl)cc43)CC2)cc1 (stereo not given)	.	.	?	-10%	?	79µM*
COc1cc(C(=O)Nc2ccccc2C(=O)NCc2cccnc2)cc(OC)c1OC	9%	.	-4%	8%	24%	3%
O=C(NCCc1ccc(Cl)cc1)c1ccc2c(c1)N(Cc1ccccc1)C(=O)CS2	.	.	-21%	17%	4%[59 µM]	2%
COc1ccc(NC(=O)CN(C)C(=O)c2ccc(-c3cccc(C(F)(F)F)c3)o2)cc1	19%	.	-15%	8%	21%	-21%
COc1ccc(S(=O)(=O)N2CCN(CC(=O)Nc3cccc(OC)c3)CC2)cc1	5%	.	-6%	12%[57 µM]	15%	-17%
COCCCNC(=O)C1CCN(C(=O)c2ccc(-n3ccc4ccccc43)s2)CC1	.	.	1%	25%	-2%[59 µM]	-21%
CCc1nc(NCC(C)C)c(C#N)c2c1COC(C)(C)C2	8%	0%	8%	42%	-5%[59 µM]	-3%
CCN(CC)C(=O)Cn1c(=O)n(Cc2ccc(C(=O)NCc3ccccc3Cl)cc2)c(=O)c2ccccc21	.	.	-4%	27%	-36%[59 µM]	-4%
O=C(NCCc1c[nH]c2ccccc12)[C@@H]1C[C@H]1[C@@H](NP(=O)(c1ccccc1)c1ccccc1)c1ccccc1	9%	-21%	.	.	79µM*	?
Brc1ccccc1C1=Nn2c(nnc2-c2ccccc2)SC1	79µM*	-4%	-24%	-26%	32µM*	-5%
NNc1nc(C(F)(F)F)nc2ccccc12	50µM*	.	6%	23%	32µM*	2%
COCCCNCCOCCOc1ccc(C)cc1Br	?	27%	50µM*	19%	?	?
O=C1CN(c2nc(-c3ccccc3)c3cc(Cl)ccc3n2)c2ccccc2N1	13%	-10%	-4%	18%	50µM*	-3%
CC1=N/C(=C/c2ccco2)C(=O)O1	?	.	?	-1%	28µM*	.
Cc1ccc(NC(=O)CN2C(=O)N/C(=C/c3ccco3)C2=O)cc1	45µM*	-88%	-33%	5%	0%[0.0925 µM]	-7%
COc1cc(CNc2ccc3[nH]c(=O)[nH]c3c2)ccc1OCc1ccccc1	-14%	-3%	-30%	5%	32µM*	?
O=C1C(Cc2ccccc2)SC(=Nc2ccccc2)N1c1ccccc1 (stereo not given)	3%	3%	7%	34%	35%[0.501 µM]	5%
CCCSc1nnc(-c2cccc(S(=O)(=O)N(C)C)c2)n1-c1cc(OC)ccc1OC	8%	-3%	-15%	9%	4%[59 µM]	-3%
O=[N+]([O-])c1cc(-c2ncccn2)c([N+](=O)[O-])s1	?	0%	-24%	20%	28µM*	?
COc1cccc(C(=O)Nc2ccccc2-c2nnc(-c3cccc(OC)c3)o2)c1	.	.	-1%	34%	-3%[59 µM]	-15%
Cc1ccc(-c2nn(CCC(=O)O)cc2/C=C\C(=O)c2ccc(Br)cc2)cc1	-3%	-26%	?	24%	25µM*	?
COc1ccc(S(=O)(=O)N2CCN(Cc3nc4ccc(C)cc4o3)CC2)cc1OC	.	.	-20%	1%	1%[59 µM]	-9%
CCOC(=O)c1c(NC(C)=O)sc2c(O)c(CN3CCN(CC)CC3)ccc12	5%	-7%	?	-6%	25µM*	?

From PubChem
